Screening results as filed in PubChem BioAssay.
The list is not random: actives were taken first. Their share in the collection is about 2.7%.
BRCA1 expr up: BRCA1 expression activation; MCF7-BRCA1-FFLuc reporter, luminescence, 48 h; response scale: scaled: vehicle 0%, 10 µM genistein 100%; Potency, µM (series often up to 46.1 µM), inactives show top-dose activation, most hits filed as activators; 380,000 compounds, 1.1% hits; AID 624202; also: nearly all actives have a fitted effect of over 80% in size
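Luminescence from a BRCA1-driven firefly luciferase in MCF7 cells was read after 48 h compound exposure at 37 C. Data normalized against DMSO and a 10microM genistein activation control, then curve-fitted across the titration.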
HEK293 tox: cytotoxicity in counter-screen for GLP-1R inverse agonists; HEK293 cAMP-luciferase reporter cells, luminescence, 24 h; Potency, µM (series often up to 38.3 µM), for the others: top-dose activity change, negative = inhibition, most hits filed as inhibitors; 410,000 compounds, 0.13% hits; AID 624418;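 also: loss of luciferase light is scored as toxicity; % is scaled to controls: 0 for no effect and ±100 for the full control effect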
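1536-well qHTS counterscreen of the MLSMR; 200 cells/uL, 12 h pre-incubation, 23 nL cpd, 24 h at 37 deg C 5% CO2, luciferase detection reagent, 12 min RT, luminescence. Inhibition = undesired.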
a7 integrin act: activators of alpha7 integrin expression for muscular dystrophy; alpha7betagal myoblasts, beta-gal FDG fluorescence, 48 h; Potency, µM (doses to about 38.3 µM), inactives show at the top dose activation, hits mostly activators; AID 624291; 350,000 compounds, 0.064% hits;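 also: 100% = response of the positive control SU9516; nearly all actives have a fitted effect of over 60% in size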
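alpha7betagal+/- myoblasts (passage 13, 250/well) treated 48 h at 37C with compounds at 1:260 dilution of DMSO stock. Lysed, then beta-galactosidase activity read as FDG fluorescence (ex 480/em 540) after 30 min, with pre-read for autofluorescence.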
GLP-1R agonist: agonists of human GLP-1 receptor; 380,000 compounds, 0.007% hits; P43220; Potency, µM (titrated, usually from 45.6 µM), without a hit: at the highest dose activation, hits mostly activators; HEK293 GLP-1R CRE-luciferase, luminescence, 4-6 h; cells express a hypersensitive GLP-1R form; also: % of control where 0% means no effect
Target sequence (P43220 whole entry, looked up): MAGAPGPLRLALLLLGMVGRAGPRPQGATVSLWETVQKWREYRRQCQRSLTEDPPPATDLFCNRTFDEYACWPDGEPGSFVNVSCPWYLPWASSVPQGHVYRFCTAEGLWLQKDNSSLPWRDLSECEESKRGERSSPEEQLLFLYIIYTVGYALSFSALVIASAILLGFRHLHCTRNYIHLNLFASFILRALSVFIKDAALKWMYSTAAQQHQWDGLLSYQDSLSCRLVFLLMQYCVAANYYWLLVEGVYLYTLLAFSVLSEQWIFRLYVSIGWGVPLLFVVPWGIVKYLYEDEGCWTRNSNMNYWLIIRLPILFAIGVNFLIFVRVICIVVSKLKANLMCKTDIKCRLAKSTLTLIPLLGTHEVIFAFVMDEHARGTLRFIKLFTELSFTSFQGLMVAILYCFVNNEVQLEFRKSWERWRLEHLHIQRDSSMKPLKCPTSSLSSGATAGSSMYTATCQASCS
GLP-1R inv ag: inverse agonists of human GLP-1 receptor | P43220 | HEK293 GLP-1R CRE-luciferase, luminescence, 24 h; GLP-1R form is constitutively active | Potency, µM (titrated, usually from 38.3 µM), for inactives: at the top dose activity change, negative = inhibition, usual class: inhibitors | 410,000 compounds, 1.6% hits; also: % is scaled to controls: 0 for no effect and ±100 for the full control effect; nearly all actives have a fitted effect of over 55% in size
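Constitutively active GLP-1R drives a cAMP-responsive luciferase in stably transfected HEK293 cells; test compounds are added after overnight (12 h) attachment and left 24 hr, and signal loss in luminescence marks inhibition.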
* marks the source's active call; other numbers are inactive results; ? = inconclusive; . = no result shown; [ ] = remark or other dose. Calls follow the shape of the dose curve; as a rule, active = well fitted curve in the direction sought with a large enough effect; inconclusive = small, poorly fitted or top-dose-only effect, or another doubt; inactive = no such curve, though single readings can be large; an effect the other way counts as inactive or inconclusive. Potency is read from the fitted curve at half-maximal effect.

SMILES | BRCA1 expr up | HEK293 tox | a7 integrin act | GLP-1R agonist | GLP-1R inv ag
Cc1ccc(C(=O)NC2CCCCCCC2)cc1S(=O)(=O)N1CCOCC1 | 10µM* | 6% | -15% | 15% | ?
CCn1c2ccccc2c2cc(NC(=O)Cc3ccc(S(=O)(=O)N4CCOCC4)s3)ccc21 | -8% | -22% | -29% | -9% | 10µM*
N#CC(C#N)=Cc1cn(-c2ncc(C(F)(F)F)cc2Cl)c2ccccc12 | 5% | -9% | 41% | -2% | 7.9µM*
COc1ccc(-c2cc(C(F)(F)F)nc(NCc3ccc(F)cc3)n2)cc1 | -4% | 3% | . | -1% | ?
Cc1cc(OCC(=O)Nc2ccccc2N2CCCC2)ccc1C(C)C | -15% | 18% | -25% | 25% | 11µM*
Cc1occc1C(=O)N/N=C/c1ccc(Br)s1 | 8.9µM* | 0% | 2% | 12% | -24%
c1ccc(OCc2cc(-c3ccccc3)no2)cc1 | 5µM* | -7% | 8% | 2% | ?
CCC(C(=O)Nc1ccc(C(=O)OC)cc1)n1nc(-c2ccc(C)cc2)c2c(c1=O)CCCC2 (configuration not stated) | -36% | 2% | . | . | 2.5µM*
O=C(NC1CCCC1)c1cnn2c1NC(=C1CC1)C=C2C(F)F | -17% | . | . | . | .
CCOc1ccc(NC(=O)CN(C)S(=O)(=O)c2ccc3[nH]c4c(c3c2)CCCC4)cc1 | . | -1% | . | . | 11µM*
CCCNC(=O)C(Cc1ccccc1C)NC(=O)c1ccc(C#N)cc1 (configuration not stated) | 0% | 2.5µM* | 0% | 5% | 20%
COC(=O)c1sc(-c2ccc(Cl)cc2)cc1N | 4µM* | -8% | 23% | 0% | 3%
N#Cc1cc2ccccc2nc1SCC(=O)NC1CC1 | 56% | 6% | 1% | 4% | 4%
CCC(CO)Nc1ncnc2c1cnn2-c1ccc(C)cc1 (configuration not stated) | . | -17% | . | . | ?
O=C(c1cc(-c2ccc(Br)cc2)nc2ccccc12)N1CCC1 | -30% | 2% | -37% | 1% | ?
Cc1cc(-n2c(C)cc(C(=O)CN3C(=O)C(=O)N(C)C3=O)c2C)no1 | -11% | 3% | -8% | -3% | 8%
Cc1ccccc1NC(=O)c1cccc2c1C(=O)N(C1CCCCC1)C2 | 1% | -4% | 17% | 4% | 7%
COC(=O)c1nn(-c2ccccc2)c(Cl)c1/C=N/OCc1ccc(C)cc1 | -11% | 91% | 9% | -15% | 13µM*
Cc1ccccc1S(=O)(=O)N1[C@@H](c2ccc(Cl)cc2)C(C(=O)O)=CC[C@H]1c1ccc(Cl)cc1 | 9% | -18% | 7% | 2% | 8.9µM*
O=C(Cc1ccccc1)Nc1ccc(NC(=O)c2ccco2)nc1 | 5.6µM* | 14% | 19% | 6% | -20%
CCCN(CCC)CCCNC(=O)Cn1ncn2c(cc3sc(CC)cc32)c1=O | . | -4% | . | . | 0%
CC1CCc2nc(NC(=O)c3ccco3)sc2C1 (configuration not stated) | ? | 2% | 11% | -13% | ?
Cc1ccc(C(=O)N(Cc2ccccc2)C(C)(C)C)cc1C | -32% | -2% | 16% | 0% | 7.1µM*
Cc1cc(/C=N/NC(=O)c2cccc([N+](=O)[O-])c2)c(C)n1-c1ccccc1 | 13µM* | -3% | 3% | 6% | ?
CCOC(=O)c1cnn(-c2ncnc3c2oc2ccccc23)c1N | 3.2µM* | 2% | 18% | -5% | 38%
SMILES | BRCA1 expr up | HEK293 tox | a7 integrin act | GLP-1R agonist | GLP-1R inv ag
COc1ccc2c(c1)Sc1ccccc1N2 | -44% | 1% | -14% | 12% | -12%
OCc1cn(-c2ccccc2)nc1-c1ccco1 | ? | 7% | ? | -1% | 27%
S=C1SCN(Cc2ccccc2)CN1Cc1ccccc1 | -24% | ? | -66% | 25% | ?
CC(C)(C)NC(=O)Cn1cc(S(=O)(=O)Cc2ccccc2Cl)c2ccccc21 | . | -10% | . | . | -23%
O=c1c(Br)c(N2CCOCC2)cnn1-c1ccccc1 | 13µM* | -9% | 9% | -5% | 1%
Cc1ccccc1C(=O)N/N=C/c1cccc2ccccc12 | 13µM* | 2% | -29% | 9% | ?
COC(=O)c1ccccc1NC(=O)c1cnn2c1NC(=C1CC1)C=C2C(F)F | -24% | . | . | . | .
COc1ccc2nc(NC(=O)c3c(C)noc3C)sc2c1 | 2.8µM* | 7% | 71% | -3% | 2%
CC1CCN(C(=O)Nc2ccc3nc(-c4ccco4)c(-c4ccco4)nc3c2)CC1 | 16% | . | . | . | .
C=C[C@H]1CN2CCC1C[C@@H]2C(O)c1ccnc2ccc(OC)cc12 (some centres not stated) | -16% | . | . | . | .
O=C1C(Cl)=C(NCCc2ccccc2)C(=O)N1CCc1ccccc1 | 7.9µM* | 191% | -7% | -1% | -7%
CCOC(=O)C1C(=O)C=C(c2ccccc2)CC1c1ccccc1 (configuration not stated) | -16% | 3% | 26% | 24% | ?
COC(=O)c1ccc(NC(=O)CN(Cc2ccccc2)S(=O)(=O)c2ccc(C)cc2)cc1 | . | 2% | . | . | 10µM*
Cc1sc2ncn(CCC(=O)O)c(=O)c2c1C | 0% | 0% | 10% | -5% | -4%
O=C(Nc1cc(S(=O)(=O)N2CCCCC2)ccc1N1CCOCC1)c1ccc(C(F)(F)F)cc1 | -20% | 4% | 17% | -9% | ?
CC(C)(C)c1ccc(S(=O)(=O)CCc2ccccn2)cc1 | 14µM* | -7% | 6% | -4% | 5%
COc1ccc(N(Cc2cccs2)C(=O)COc2cc(C)c(Cl)c(C)c2)cc1 | . | -22% | . | . | 8.9µM*
CNc1oc(-c2cccs2)nc1C#N | 0% | 5% | 8% | 14% | 0%
Cc1ccc(NC(=O)C2Cc3ccccc3N2C(=O)c2ccccc2)cc1Cl (configuration not stated) | . | 7% | . | . | 11%
COc1ccc(/C=N/NC(=O)c2cccnc2)cc1CN1CCCc2ccccc21 | -20% | 7% | -8% | 8% | 10µM*
CCOc1ccc(-n2c(=O)c3c(C)c(C)sc3n(CC(=O)C(C)(C)C)c2=O)cc1 | . | -1% | . | . | -8%
